This is part of a sample that, as a whole, favours compounds with a hit. Of some 83,000 tested, about 20% had one in any assay.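 Interpretation: 100, growth as untreated; towards 0, rising growth inhibition; 0, no net growth; 0 to -100, cell death. Compounds scoring below 10 were considered active.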 Values without a mark were called inactive. Activity calls are given as the source filed them.
Tests used:
Assay in all cases: NCI-60 one-dose screen, 48 h (100 = growth as untreated, 0 = no growth, -100 = all killed)
Settings in all cases: 10 µM unless noted
[1] = tested on: HCT-15 colon
[2] = tested on: HT29 colon
[3] = tested on: SNB-75 CNS
[4] = tested on: SNB-19 CNS
[5] = tested on: U251 CNS
[6] = tested on: PC-3 prostate
[7] = tested on: SK-MEL-5 melanoma
[8] = tested on: UACC-62 melanoma
[9] = tested on: LOX IMVI melanoma
[10] = tested on: SK-MEL-28 melanoma

| Compound | growth [1] | growth [2] | growth [3] | growth [4] | growth [5] | growth [6] | growth [7] | growth [8] | growth [9] | growth [10] |
| --- | --- | --- | --- | --- | --- | --- | --- | --- | --- | --- |
| Cc1cccc(-n2c(C)nc3ccc(N4CCCNC4=O)cc3c2=O)c1 | 113% | 106% | 103% | 98.2% | 93.4% | 100% | 102% | 97.3% | 97.7% | 112% |
| O=C(CCCCl)NNc1nccc(Nc2ccc(S(=O)(=O)Nc3ccncc3)cc2)n1 | 103% | 102% | 93.2% | 106% | 103% | 93% | 105% | 102% | 98% | 107% |
| Clc1ccc(-c2cn3ccsc3n2)c(Cl)c1Cl | 89.5% | 105% | 86.4% | 105% | 91% | 93.5% | 79.8% | 67.7% | 80.7% | 120% |
| C(/C=C/c1ccccc1)=Nc1ccc(CCc2ccc(N=C/C=C/c3ccccc3)cc2)cc1 | 15.9% | 36.4% | 116% | 88.1% | 75% | 71.7% | 96.6% | 73.6% | 73.1% | 109% |
| CNC(=O)c1cc(Oc2ccc3nc(NC(=O)Nc4ccc(Cl)c(Cl)c4)sc3c2)ccn1 | 55% | 36.4% | -38.3% (active) | 74.9% | 24% | -24.7% (active) | 72.7% | 75.8% | -91.9% (active) | 41.4% |
| Cc1cc(C(=O)Nc2cc(Nc3ncccc3-c3ncnc4nc[nH]c34)ccc2F)cc(C(F)(F)F)c1 | 60.1% | 20.8% | 59.4% | 74.4% | 57.3% | 72.2% | 29.2% | -2.36% (active) | 1.22% (active) | 10.3% |
| C=C1C(=O)O[C@H]2[C@H]1CC/C(COC(=O)c1cc3cc(F)ccc3[nH]1)=C\CC[C@@]1(C)O[C@@H]21 | -59.8% (active) | -53.6% (active) | -35.3% (active) | -10.2% (active) | -86% (active) | -75.2% (active) | -94.5% (active) | -71.9% (active) | -87.2% (active) | -77.4% (active) |
| Cn1cc(-c2nc(-c3c[nH]c4ccncc34)cs2)c2cc(Br)ccc21 | -85.4% (active) | -81.9% (active) | -97% (active) | -76% (active) | -84.1% (active) | -86.4% (active) | -47.9% (active) | -86.7% (active) | -90% (active) | -91.3% (active) |
| CC1(C)C2CC=C(/C=N/NC(=O)C3CCC(=O)N3)C1C2 (stereo not given) | 104% | 106% | 91.6% | 106% | 101% | 102% | 101% | 99.2% | 96.9% | 108% |
| COc1cc2ncnc(Nc3ccc(F)c(Cl)c3)c2cc1OCC(=O)N1CCN(c2ccc(F)cc2)CC1 | 92.7% | 86.7% | 91.2% | 83.6% | 107% | 94.6% | 98.2% | 87.9% | 93.3% | 98.4% |
| CN1CCN(CCOc2ccc(-c3cnc4c(-c5ccc(C(F)(F)F)cc5)cnn4c3)cc2)CC1 | -33.6% (active) | -15.5% (active) | 96.1% | 61.4% | 1.48% (active) | 28.3% | 64.4% | 72.4% | -89.9% (active) | 85.1% |
| CC1(C)OC(=O)C(=Cc2cccc(Br)c2)C(=O)O1 | 108% | 92.9% | 94.4% | 105% | 92.9% | 89.5% | 94.8% | 101% | 101% | 119% |
| COC(=O)c1c2c(n3ccc(C)cc13)C(=O)c1ccccc1C2=O | 53.6% | 61.5% | 109% | 78.3% | 77.3% | 48.9% | 28.5% | 78.3% | 58.3% | 99.4% |
| Cc1ccc(-c2nc(C#N)c(S(=O)(=O)NCCO)o2)cc1 | 41.8% | 24.2% | 105% | 88.3% | 74% | 61.7% | 75% | 60.3% | 46.4% | 70.7% |
